Data as given in PMC12136788.
Substitutions are numbered along the chain they refer to. In all, about 5,800 sequences were measured (“enrichment r”: median about 0.54, highest 2% from about 16 on). Only a selection was taken, and the highest values are over-represented in it overall.

B1: chr3:48857559:48857660:-|3pUTR|ENSG00000178537|unk|total|mutant (ssRNA)
RNA: GGGAGUUCUACAGUCCGACGAUCGGCUGAAGGCUGCUCAAGUUCACUUCUGGAUGCUGGAAGCUGUCGUUGAGGAGAAGGAGCCGUAAGCAGAACUAAGCAGUCUUGGAGGGCAAGGGGAGGGGAAUGGUGAGAUCCGAGCCCCAACAGAGGAUUGAGCAUCA
B2: chr2:20282997:20283108:-|CDS|ENSG00000055917|unk|total|mutant (ssRNA)
RNA: GGGAGUUCUACAGUCCGACGAUCACUAAUCUGCAAUCUAAUUCAUUUUAUGGAAGCAGUUCUUUGACUAACCGCUCCCAGAGCCGUUCUUUAUUUUCUCAUGGACCUGGUCAACCUGGAAGUACAUCUCUUGGCUUUGGAAGUCAACAGAGGAUUGAGCAUCA
B3: chr17:10306458:10306629:-|CDS|ENSG00000006788|control|control|control (ssRNA)
RNA: GGGAGUUCUACAGUCCGACGAUCCCACCUGGAGCGGAUGAAGAAGAACCUGGAGCAGACGGUGAAGGACCUGCAGCACCGUCUAGAUGAGGCUGAACAACUGGCGCUGAAGGGCGGGAAGAAGCAGAUCCAGAAACUGGAGAACAACAGAGGAUUGAGCAUCA
B4: chr18:2804133:2804242:+|3pUTR|ENSG00000101596|unk|FALSE|unique (ssRNA)
RNA: GGGAGUUCUACAGUCCGACGAUCGGUUAAAGAGAAAUGACUUUUUAGGAACUAGACUUGAACGUAUAAUUAAUAUGUGGAACUAGUUUGCUUUUAUAAUUCAUUGUAUCAAGAAGGAGUCAUGUUUUAAAUCCAAGGCAUUGACAACAGAGGAUUGAGCAUCA
B5: chr3:45823315:45826332:-|three_prime_utr|ENSG00000163818|control|control|control (ssRNA)
RNA: GGGAGUUCUACAGUCCGACGAUCUCAGGCAUGUAUUUUGAAAAGCAUUUUGUCAUAUCCCCUCUCCUUAUUUUUCUAAUAUUUAGACUUUGAAUAUUUAGAACUAGAGUUCCUAUUUUCAGCUAGUUGAAAACAGAGAAAACCCAACAGAGGAUUGAGCAUCA
B6: chr1:67413009:67413110:-|3pUTR|ENSG00000142864|unk|total|mutant (ssRNA)
RNA: GGGAGUUCUACAGUCCGACGAUCCUGAAUUUUAUCUGUUUUAAAAAUGAACUUCUCCCGCUACACAGAAGUAACAAAUAUGGCCGUCAGUUUUGUAUUCCGAAAUGUAUUGGCCGCAGGGAUGUUUUCAUAAUUUUCAGAGAUCAACAGAGGAUUGAGCAUCA
B7: chr17:57972098:57972209:-|3pUTR|ENSG00000136451|unk|total|mutant (ssRNA)
RNA: GGGAGUUCUACAGUCCGACGAUCCCCGAAUGUGGUUGUCAGAACCCUGAAAGUAUCCGUUCUAAAAAAAAAAAGAUAUAUACCCGAAGUAAUUGUUUUAUCAAUUCAUUGUAUAAUAAACAGGAGUGAGACUUCAUUGUAUGACAACAGAGGAUUGAGCAUCA
B8: ENSG00000136451:be:win_3801|3pUTR|ENSG00000136451|bound_else_gene|NA|bound_elsewhere_windowed (ssRNA)
RNA: GGGAGUUCUACAGUCCGACGAUCACCCCUAAGCUAGAAUGUGGUUGUCAGAACCCUGAAAGUAUUAGUUCUAAAAAAAAAAAGAUAUAUACUAGAAGUAAUUGUUUUAUCAAUUCAUUGUAUAAUAAACAGGAGUGAGACUUCCAACAGAGGAUUGAGCAUCA
B9: chr17:57972098:57972209:-|3pUTR|ENSG00000136451|unk|FALSE|bound_elsewhere (ssRNA)
RNA: B7 RNA with C25U, C26A, C56U, C57A, C83U, C84A
B10: ENSG00000186472:stop:overlap|stop_codon|ENSG00000186472|stop_codon|NA|stop_codon (ssRNA)
RNA: GGGAGUUCUACAGUCCGACGAUCUUUCUUGUAAAUGGAAAUUUUAUCAUGUGUAUAGAUUCUGUAGCAUGCUUUUCUUUAUUUAGUUUUACUUUAUUCCUUUAUUGUUCUGUUUCUUGAUUGUUUGCUUGAUUUGUUUGGUGUCAACAGAGGAUUGAGCAUCA
B11: ENSG00000136451:be:win_3751|3pUTR|ENSG00000136451|bound_else_gene|NA|bound_elsewhere_windowed (ssRNA)
RNA: GGGAGUUCUACAGUCCGACGAUCCUCCACAGUGGUCCAAGGAGCAGUCCUCAGUGGGGGCAGGUGUGGGCCCUACCCCUAAGCUAGAAUGUGGUUGUCAGAACCCUGAAAGUAUUAGUUCUAAAAAAAAAAAGAUAUAUACUACAACAGAGGAUUGAGCAUCA
B12: chr1:67413009:67413110:-|3pUTR|ENSG00000142864|unk|FALSE|unique (ssRNA)
RNA: B6 RNA with C83U, C84A, C99U, C100A, C113U, C114A

molecular target: MSI1 full-length (mouse, UniProt Q61474 1-362); assay: nsRBNS (natural sequence RNA bind-n-seq); RBNS binding buffer (assumed for nsRBNS): 25 mM Tris pH 7.5, 150 mM KCl, 3 mM MgCl2, 0.01% Triton X-100, 500 ug/ml BSA, 20 U/ml SUPERase-In, 4 C; UNK is unkempt and MSI1 is Musashi-1; names of the RNAs are library labels; protein concentration not given here; high values mean tight binding
Sequence (Q61474 whole entry): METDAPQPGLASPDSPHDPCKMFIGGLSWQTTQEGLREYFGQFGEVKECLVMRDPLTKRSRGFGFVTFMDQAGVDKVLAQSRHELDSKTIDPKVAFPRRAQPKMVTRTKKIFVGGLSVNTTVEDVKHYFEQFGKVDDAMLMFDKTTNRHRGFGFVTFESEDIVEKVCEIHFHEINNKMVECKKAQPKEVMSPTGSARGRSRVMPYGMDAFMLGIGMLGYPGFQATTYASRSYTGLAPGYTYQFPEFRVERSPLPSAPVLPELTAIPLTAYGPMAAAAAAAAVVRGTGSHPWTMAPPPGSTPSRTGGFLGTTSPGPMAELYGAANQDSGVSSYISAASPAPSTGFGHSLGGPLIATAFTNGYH

Row | Binder | binding signal [enrichment R]
1 | B1 | 0.595
2 | B2 | 0.305
3 | B3 | 0.485
4 | B4 | 1.24
5 | B5 | 5.79
6 | B6 | 0.413
7 | B7 | 0.711
8 | B8 | 16.4
9 | B9 | 29.3
10 | B10 | 0.35
11 | B11 | 1.89
12 | B12 | 41.4
